Experimental data as given in publication PMC4336329 (PLoS ONE, 2015).
Among all 310,000 compounds or so, about 14,000 (4.5%) showed an effect of 50% or more. Effects have a minus sign here. Shown is part of a subset that was picked to be rich in strong results.

Target: human ether-à-go-go-related gene (hERG) potassium channel (human, UniProt Q12809)
Assay: primary screen, population patch clamp on CHO cells stably expressing hERG; higher = less effect of the substance
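Also: peak tail current of the secondary pulse compared with the same well before compound.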

Chain of human ether-à-go-go-related gene (hERG) potassium channel (Q12809 whole entry, looked up): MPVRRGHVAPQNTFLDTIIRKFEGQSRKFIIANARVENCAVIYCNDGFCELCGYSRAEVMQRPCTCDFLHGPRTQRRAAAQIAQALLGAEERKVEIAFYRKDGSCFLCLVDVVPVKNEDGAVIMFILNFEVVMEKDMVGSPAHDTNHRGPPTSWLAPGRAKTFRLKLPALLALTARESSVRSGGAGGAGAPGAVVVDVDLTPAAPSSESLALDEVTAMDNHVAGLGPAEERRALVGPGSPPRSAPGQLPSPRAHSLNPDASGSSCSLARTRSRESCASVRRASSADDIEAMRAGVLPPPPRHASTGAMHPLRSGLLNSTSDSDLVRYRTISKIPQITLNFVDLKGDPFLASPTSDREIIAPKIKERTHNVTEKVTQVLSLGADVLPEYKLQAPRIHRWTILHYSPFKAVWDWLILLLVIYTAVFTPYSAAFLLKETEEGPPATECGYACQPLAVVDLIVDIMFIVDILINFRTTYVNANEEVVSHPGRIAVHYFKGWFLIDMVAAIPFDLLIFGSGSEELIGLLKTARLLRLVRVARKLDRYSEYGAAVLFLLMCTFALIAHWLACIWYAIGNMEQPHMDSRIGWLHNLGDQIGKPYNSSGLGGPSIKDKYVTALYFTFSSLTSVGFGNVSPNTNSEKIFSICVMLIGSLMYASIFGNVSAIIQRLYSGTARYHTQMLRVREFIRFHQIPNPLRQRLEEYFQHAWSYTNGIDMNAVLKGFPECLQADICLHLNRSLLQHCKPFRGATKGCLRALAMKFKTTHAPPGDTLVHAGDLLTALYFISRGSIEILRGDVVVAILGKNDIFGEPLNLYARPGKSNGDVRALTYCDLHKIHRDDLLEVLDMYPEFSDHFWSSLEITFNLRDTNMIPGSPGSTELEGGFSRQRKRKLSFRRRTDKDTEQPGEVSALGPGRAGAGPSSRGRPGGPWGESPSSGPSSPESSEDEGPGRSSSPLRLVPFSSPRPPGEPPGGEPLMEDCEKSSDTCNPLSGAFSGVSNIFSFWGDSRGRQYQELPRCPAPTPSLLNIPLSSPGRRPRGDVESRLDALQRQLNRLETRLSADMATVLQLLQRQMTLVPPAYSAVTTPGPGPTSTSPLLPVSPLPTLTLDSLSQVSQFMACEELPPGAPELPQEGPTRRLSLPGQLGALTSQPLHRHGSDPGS

Row | Compound | hERG current change (%, negative = inhibition) at 10uM
1 | Cc1cc(C)c(S(=O)(=O)NCCOc2ccccc2)c(C)c1-n1cnnn1 | 7.74%
2 | CCc1ccc(S(=O)(=O)NCCc2cn3ccc(C)cc3n2)s1 | -54.2%
3 | O=C(NC(=S)Nc1ccccc1[N+](=O)[O-])c1ccccc1 | 6.17%
4 | Cc1ccc(C)c(S(=O)(=O)N2CCN(C(=O)c3ccc(N4CCCC4)c([N+](=O)[O-])c3)CC2)c1 | -9.46%
5 | CCc1ccccc1NC(=O)CCC(=O)N1CCSc2ccccc21 | -14.7%
6 | NC(=O)CC(NC(=O)c1ccc(Br)cc1)c1ccc(N2CCN(c3ccc(F)cc3)CC2)c([N+](=O)[O-])c1 (stereo not shown) | 6.16%
7 | COc1ccc(-c2nnc(SCC3CCCO3)n2C)cc1 (stereo not shown) | 0.931%
8 | COc1ccccc1NC(=O)CCS(=O)(=O)c1ccc2c(c1)NC(=O)C(C)S2 (stereo not shown) | -4.76%
9 | Cc1nn(CCCC(=O)O)c(C)c1[N+](=O)[O-] | 12.3%
10 | CCOC(=O)N1CCN(c2c(N3CCN(C(=O)OCC)CC3)c(=O)c2=O)CC1 | -29.1%
11 | CC(C)CCNC(=O)C(c1ccco1)N(CCCO)C(=O)Cn1nnc(-c2ccc(F)cc2)n1 (stereo not shown) | -20.2%
12 | COc1cc2ccccc2cc1C(=O)N(CCN(C)C)c1nc2c(F)cccc2s1.Cl | -38.4%
13 | Cc1ccc(C2Nc3ccccc3NC3=C2C(=O)CC(C)(C)C3)c(O)c1 (stereo not shown) | 3.15%
14 | OCC(CO)(CO)n1cnnn1 | 12.3%
15 | Cc1ccc(C(C)C)cc1OCCOCCN1CCCC1 | -38.9%
16 | Cc1ccc(Nc2nc(NCCO)c3ccccc3n2)cc1C.Cl | -52.4%
17 | CCOC(=O)c1sc2nc(CC(=O)OC)nc(NCCN(CC)CC)c2c1C | -62.7%
18 | COc1ccc(-c2noc(CCC(=O)NCCCN3CCN(c4ccc(F)cc4)CC3)n2)cc1 | -67.4%
19 | Cc1cc(NC(=O)CSc2ccc3c(c2)OCCO3)no1 | -8.22%
20 | CSc1cccc(NC(=O)COC(=O)C2CCN(S(=O)(=O)c3ccccc3)CC2)c1 | 4.09%
21 | COc1ccc(-c2nc(NC(=O)CSCCO)sc2C)cc1 | -4.57%

Row | Compound | hERG current change (%, negative = inhibition) at 10uM
22 | Oc1ccccc1CN1CCCC(N2CCc3ccccc3C2)C1 (stereo not shown) | -38.8%
23 | COc1ccc(Cn2c(O)c(C=Nc3ccc(C)cc3)c3ccccc3c2=O)cc1 | 2.35%
24 | O=C(COc1ccc(F)cc1)NCC1(N2CCOCC2)CCCCC1 | -27.9%
25 | CSc1ncccc1C(=O)Nc1nccs1 | -22.8%
26 | COc1ccc(Cn2c(=S)[nH]c3cc(C(=O)NCc4cccnc4)ccc3c2=O)cc1 | 12.3%
27 | COc1cc(/C=C2\C(=O)ON=C2c2ccccc2)cc(Cl)c1O | -49.9%
28 | CN1CCN(CC(=O)Nc2ccc([N+](=O)[O-])cc2Br)CC1 | -70.9%
29 | C=CCn1c(COc2ccc(OC)cc2)nnc1SC(C)C(=O)NC1CC1 (stereo not shown) | -11.6%
30 | O=C(NCc1ccco1)c1ccc(Cn2c(=O)c3ccccc3n(Cc3ccc(Cl)cc3)c2=O)cc1 | 8.16%
31 | COc1ccc2sc(N(CCN(C)C)C(=O)c3ccc4ccccc4c3)nc2c1.Cl | -0.0157%
32 | CC(=O)Nc1cc(C(=O)N2CCc3ccccc3C2)ccc1Sc1ccc(F)cc1 | -55.4%
33 | CC(C)Cn1c(N)c(C(=O)COC(=O)COc2cccc(C(F)(F)F)c2)c(=O)n(C)c1=O | -50.9%
34 | CC(C)NC(=S)N/N=C1\CCCc2ccccc21 | 10.4%
35 | c1ccc(CNc2nc3ccccc3n3cnnc23)nc1 | 0.696%
36 | O=C(Nc1ccccn1)C1CCCN(c2ncnc3c2nc2n3CCCCC2)C1 (stereo not shown) | -34.8%
37 | Cl.NNc1nc(-c2ccccc2)cs1 | 29.7%
38 | CCOC(=O)N1CCN(C(=O)/C(=C/c2ccc(Br)cc2)NC(=O)c2ccc(OC)cc2)CC1 | -78.2%
39 | COc1ccc(/C=N/NC(=O)C(=O)Nc2ccccn2)cc1OC | -27.2%
40 | COc1ccc(-n2nc(C(=O)NCC(=O)NCCCN3CCN(C)CC3)c3ccccc3c2=O)cc1OC | 18.9%
41 | Nc1c(Cl)c(Cl)nc(C(=O)OCC(=O)N2CCCC2=O)c1Cl | -22.5%
42 | C[C@@]12CCC3[C@@](CCC4[C@@]3(C)CCC[C@@]4(C)C(=O)N3CCCCC3)(CC1=O)C2 (stereo partly shown) | 7.27%

Row | Compound | hERG current change (%, negative = inhibition) at 10uM
43 | CSc1ccccc1NC(=O)c1ccc(N2CC3CC(C2)c2cccc(=O)n2C3)c(NC(=O)c2ccncc2)c1 (stereo not shown) | -30.1%
44 | CC(C)CCC(O)(c1ccccc1)C(CN1CCOCC1)c1ccccc1.Cl (stereo not shown) | -1.36%
45 | O=C(CCc1nnc2ccc(NCc3ccc(F)cc3)nn12)NC1CCCC1 | -0.461%
46 | COc1ccc(-c2nc(CN3CCC(C(=O)N4CCOCC4)CC3)c(C)o2)cc1OC | -6.54%
47 | CSc1ccc(CN(C)C(=O)c2cc3ccccc3o2)cc1 | 21.2%
48 | Cl.Fc1cccc(Nc2c3c(nc4ccccc24)CCC3)c1 | -68.2%
49 | CCCCCCCCCCOC(=O)Cn1c(COc2ccccc2OC)[n+](C)c2ccccc21.[Cl-] | -77.3%
50 | CCOc1ccccc1C1CC(c2ccc(F)cc2)Nc2nc(N)nn21 (stereo not shown) | -48.1%
51 | COc1cccc(NC(=O)CN(C)C(=O)c2cc(S(=O)(=O)N3CCCCC3)ccc2Cl)c1 | -34.7%
52 | CCn1cc(C(=O)NCc2cccc(F)c2)c(=O)c2cc(F)c(N3CCN(C(=O)c4ccco4)CC3)cc21 | -21%
53 | CC(C)c1ccc2nc(NC(=O)C3CC3)sc2c1 | -55%
54 | CC(C)(C)c1ccc(OCC(=O)N(Cc2cccs2)C2CCS(=O)(=O)C2)cc1 (stereo not shown) | -54.2%
55 | COc1ccc(CCNC(=O)C2CCN(Cc3nc(-c4cccc(Cl)c4)oc3C)CC2)cc1OC | -85.2%
56 | Cc1cc(C)c(S(=O)(=O)Nc2cccc(C(=O)O)c2)cc1S(=O)(=O)Nc1cccc(C(=O)O)c1 | 18.2%
57 | C=CCn1c(SCC(=O)N2CCN(c3ccccc3)CC2)nc2c([nH]c3ccccc32)c1=O | 13.3%
58 | CC(NC(=S)Nc1ccccc1Cl)C(c1cccs1)N1CCCC1 (stereo not shown) | -10.2%
59 | COc1ccc2ccccc2c1C1CC(=O)N2CN(C)CSC2=C1C#N (stereo not shown) | 12.7%
60 | Cn1ccs/c1=N\S(=O)(=O)c1ccc(C(C)(C)C)cc1 | -11.5%
61 | CCN(CC)S(=O)(=O)c1ccc(C(=O)OCC(=O)N2CCN(C(=O)c3ccco3)CC2)cc1 | -37.2%
